# Reference: PubChem BioAssay AID1014 (NMMLSC, 2008)
# Active and inactive are the calls of the source. Rule as the data show it: active = inhibition of mean fluorescence above about 33%; inactive = the rest.
# Test: quorum sensing inhibitors in bacterial reporter, SAR follow-up, flow cytometry, SAR analogs (AID 1014);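 also: Staphylococcus aureus RN6390 with RNAIII-GFP reporter stimulated by AIP; bacteria incubated with compound for 3 hours at 37 °C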
# Conditions: at 20 µM, stronger effect = higher value; inhibition of percent positive cells: flow cytometry fluorescence, measured here: percent reporter-positive cells
SMILES,inhibition of mean fluorescence,inhibition of percent positive cells [%]
CC1CCN(C(C(=O)NC2CCCC2)c2cc3c(cc2[N+](=O)[O-])OCO3)CC1 (centres undefined),-5.4% (inactive),-1
COc1c(F)c(F)c(C(=O)O)c(Nc2ccccc2)c1F,-23.9% (inactive),-2.3
O=C(NC1CCCCC1)C(c1cc2c(cc1[N+](=O)[O-])OCO2)N1CCN(c2ccccc2)CC1 (centres undefined),-34.9% (inactive),0.3
O=C(Nc1ccc2c(c1)OCO2)C1CCCN(C(=O)c2cnn(-c3ccccc3)c2-n2cccc2)C1 (centres undefined),-23.9% (inactive),0.1
CCOC(=O)c1c(COc2ccccc2)oc2ccc(O)cc12,-1.1% (inactive),-0.9
O=C(NCC(c1cccnc1)N1CCN(c2ccc(F)cc2)CC1)c1ccc(F)cc1 (centres undefined),-11.6% (inactive),-0.2
CC1CCN(C(C(=O)Nc2ccc(C(C)C)cc2)c2ccc3c(c2)OCO3)CC1 (centres undefined),35% (active),-0.9
CCc1ccc(Nc2nc3c(S(=O)(=O)c4ccc(C(C)(C)C)cc4)nnn3c3ccccc23)cc1,3.7% (inactive),-0.1
COc1ccc(Nc2nc3c(S(=O)(=O)c4ccc(C)cc4)nnn3c3ccccc23)cc1,4.9% (inactive),-0.8
COc1ccc(C(=O)c2coc3ccc(O)cc23)cc1,5% (inactive),0.8
CC1CCN(c2c(NCC3CCC(C(=O)NCc4ccc5c(c4)OCO5)CC3)c(=O)c2=O)CC1 (centres undefined),-24.3% (inactive),-0.6
COc1ccc(Nc2nc3c(S(=O)(=O)c4ccc(C)cc4)nnn3c3ccsc23)cc1,-6.2% (inactive),-0.3
CCOC(=O)c1c(C)oc2cc(Br)c(O)c(C=O)c12,-4.5% (inactive),2.9
CC(C)c1ccc(NC(=O)C(c2cc3c(cc2[N+](=O)[O-])OCO3)N2CCOCC2)cc1 (centres undefined),8.1% (inactive),0.7
O=C(CN1CC(c2ccccc2)CC1=O)Nc1ccc2c(c1)OCO2 (centres undefined),5.5% (inactive),-0.1
O=C(Nc1ccc2c(c1)OCO2)C1CCN(C(=O)c2cnn(-c3ccccc3)c2-n2cccc2)CC1,-13.6% (inactive),-0.1
O=C(NC1CCCCC1)C(c1cc2c(cc1[N+](=O)[O-])OCO2)N1CCCCC1 (centres undefined),12% (inactive),-0.2
CC(=O)Nc1ccc(Nc2nc3c(S(=O)(=O)c4ccc(C(C)C)cc4)nnn3c3ccccc23)cc1,13.8% (inactive),0.4
CC(C)c1ccc(S(=O)(=O)c2nnn3c2nc(N)c2ccccc23)cc1,11.1% (inactive),0.3

SMILES,inhibition of mean fluorescence,inhibition of percent positive cells [%]
CC1CCN(C(C(=O)Nc2ccc3c(c2)OCO3)c2ccccc2)CC1 (centres undefined),32.4% (active),-0.7
O=C(NC1CCCC1)C(c1cc2c(cc1[N+](=O)[O-])OCO2)N1CCN(C2CCCCC2)CC1 (centres undefined),-24.8% (inactive),-1.4
COc1ccc(Nc2nc3c(S(=O)(=O)c4ccccc4)nnn3c3ccccc23)cc1,-5.6% (inactive),-0.4
CCc1ccc(Nc2nc3c(S(=O)(=O)c4ccc(C(C)C)cc4)nnn3c3ccccc23)cc1,6.9% (inactive),-1.1
O=C(Nc1ccc2c(c1)OCO2)C1CCN(Cc2cnn(-c3ccccc3)c2-n2cccc2)CC1,-33.1% (inactive),-0.6
Nc1c(Nc2ccccc2C(=O)O)c2ccccc2oc1=O,0% (inactive),-2.2
CN1CCN(C(C(=O)NC2CCCCC2)c2cc3c(cc2[N+](=O)[O-])OCO3)CC1 (centres undefined),-5.8% (inactive),-0.4
COc1ccccc1N1CCN(C(CNC(=O)c2ccc(F)cc2)c2cccnc2)CC1 (centres undefined),6.4% (inactive),-1.7
O=C(O)c1ccccc1Nc1ccnc(N2CCOCC2)n1,5.6% (inactive),0
CC(C)c1ccc(S(=O)(=O)c2n[nH]n3c2nc(=O)c2ccccc23)cc1,80.5% (active),22.1
COc1ccc(C2C(C(=O)Nc3ccc4c(c3)OCO4)c3ccccc3C(=O)N2C2CCCCC2)cc1 (centres undefined),8% (inactive),0.6
Cc1oc2ccc(O)cc2c1C(=O)OC(C)C,-11.3% (inactive),0.1
CCOc1ccc(Nc2nc3c(S(=O)(=O)c4ccc(C(C)C)cc4)nnn3c3ccccc23)cc1,-3.7% (inactive),-0.1
O=C(NCC(c1cccnc1)N1CCN(c2ccccc2F)CC1)c1ccc(F)cc1 (centres undefined),11.5% (inactive),-1.8
COc1c(F)c(F)c(C(=O)O)c(Nc2ccc(C)cc2C)c1F,67.8% (active),13.3
CC(C)c1ccc(NC(=O)C(c2ccc3c(c2)OCO3)N2CCCCC2)cc1 (centres undefined),36.4% (active),-0.7
CC(=O)Nc1ccc(Nc2nc3c(S(=O)(=O)c4ccccc4)nnn3c3ccccc23)cc1,-8% (inactive),3.3
CC(=O)c1ccc(Nc2nc3c(S(=O)(=O)c4ccccc4)nnn3c3ccccc23)cc1,11.9% (inactive),0.1
